IDE cell inh: inhibitors of human insulin-degrading enzyme in cells; P14735; HEK cells, FAbetaB cleavage, fluorescence polarization; inhibition, % at 5.59 µM; actives 0.41% (n = 320,000);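 active = percent inhibition above the average of all tested compounds plus 3 SD, set per screening campaign, cut at about 16% in these data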;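 note: IDE supplied by intact live HEK cells; FP after avidin binding of uncleaved biotin substrate so inhibition keeps polarization high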
IDE cell activ: boosts human insulin-degrading enzyme activity in HEK cells | FAbeta-B cleavage, fluorescence polarization; 0% vehicle, 100% cell-free pure enzyme wells | activation, % at 5.96 µM | actives 0.073% (n = 340,000) | AID 493087;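 active = activation above the mean of all tested compounds plus 3 SD, set per screening campaign, cut at about 17% in these data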
ANO1 activ: activators or potentiators of mouse TMEM16A chloride channel. actives 0.3% (n = 340,000). HEK293 TMEM16A/YFP-H148Q/I152L, iodide quench fluorescence; active compounds read low. AID 623877. Q8BHY3. B-score at 10 µM;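 active = fluorescence-ratio B-score plate-corrected deviation score at least 3 library SD below zero, with starting fluorescence score within 5 deviations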;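 note: channel opened by trigger with iodide after compound preincubation; score built on the fluorescence ratio of max minus min over baseline; more negative score means more quench and so TMEM16A activation or potentiation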
CHT PAM: human CHT allosteric activation | Q9GZV3 | CHT-expressing cells, membrane potential dye, choline EC20; active compounds read high; LV-AA mutant CHT in HEK293 cells | B-score at 10 µM | actives 0.49% (n = 310,000);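 active = initial fluorescence not abnormally high and integrated response B-score, plate-corrected, over 3 SD above library mean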
Target sequence (Q9GZV3 whole entry, looked up): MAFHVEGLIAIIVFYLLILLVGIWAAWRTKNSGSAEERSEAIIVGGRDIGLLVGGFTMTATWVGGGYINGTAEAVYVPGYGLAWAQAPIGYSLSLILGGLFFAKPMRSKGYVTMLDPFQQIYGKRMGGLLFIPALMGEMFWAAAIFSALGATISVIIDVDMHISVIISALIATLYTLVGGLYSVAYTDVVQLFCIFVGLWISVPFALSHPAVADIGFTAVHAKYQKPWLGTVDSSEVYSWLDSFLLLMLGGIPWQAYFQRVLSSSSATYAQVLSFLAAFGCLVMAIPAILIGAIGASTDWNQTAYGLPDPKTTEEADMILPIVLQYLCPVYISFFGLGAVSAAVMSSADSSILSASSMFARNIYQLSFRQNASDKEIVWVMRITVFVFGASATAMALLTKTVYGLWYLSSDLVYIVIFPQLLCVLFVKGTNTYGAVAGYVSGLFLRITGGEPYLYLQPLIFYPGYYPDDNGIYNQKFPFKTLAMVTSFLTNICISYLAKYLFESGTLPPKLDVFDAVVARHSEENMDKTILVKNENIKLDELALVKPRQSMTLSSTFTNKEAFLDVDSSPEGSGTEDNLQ
TMEM16A inh: blocks the mouse calcium-activated chloride channel TMEM16A. actives 1.2% (n = 310,000). normalized B-score (activity score, 25-100; higher = stronger inhibition) at 10 µM. AID 588511. HEK293 TMEM16A/YFP iodide influx fluorescence, ionomycin;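 active = ratio plate-corrected score three or more library SD toward inhibition, starting fluorescence score within five deviations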;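 note: score derived from kinetic fluorescence span divided by baseline fluorescence per well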
CHT inh: human CHT choline transport inhibition | CHT-expressing cells, membrane potential dye, choline response; active compounds read low | B-score at 10 µM | actives 0.86% (n = 310,000);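 active = B-score over 3 SD under the library average, and starting fluorescence ratio not unusually high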;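 note: choline stimulus applied at its EC90 after an EC20 pre-addition; B-score computed on integrated fluorescence ratio after choline addition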
CHT activ conf: human CHT activation, confirmatory screen; CHT-expressing cells, membrane potential dye fluorescence (FDSS); % of choline EC20–EC90 response window; HEK293 expressing CHT LV-AA mutant; choline added at its EC20; activation, % at 10 µM; shares compounds with CHT PAM; actives 91% (n = 2,500); AID 504833;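 active = primary screen active, with duplicate mean activation above negative control mean plus 3 SD, cut at about 11% in these data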
HEK293 MP dye: CHT activator counter-screen hit in parental HEK293 cells; shares compounds with CHT PAM; membrane potential dye fluorescence (FDSS); measured after EC20 choline addition; ratio readout change at 10 µM, hits read low; actives 62% (n = 2,500); AID 623908;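 active = duplicate-averaged ratio beyond 3 SD from buffer wells, up or down, though filed actives are nearly all decreases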
A number is an active result; i = inactive; nt = no result given. Shown are actives, neighbours in structure and some others; about 2.7% of the full set was active somewhere.

SMILES	IDE cell inh	IDE cell activ	ANO1 activ	CHT PAM	TMEM16A inh	CHT inh	CHT activ conf	HEK293 MP dye
CN(C(=O)C1CCCCC1)C1CCS(=O)(=O)C1 (centres undefined)	i	i	i	i	i	i	nt	nt
CCc1cc2c(CN3CCN(CCO)CC3)cc(=O)oc2cc1O	i	i	i	i	i	i	37	-30
CCCCn1c(=N)n(CC(O)COc2ccccc2)c2ccccc21 (centres undefined)	i	i	i	i	i	i	36	i
Cc1ccc(CC(=O)N2CCN(c3ccccc3F)CC2)cc1	i	i	i	i	i	i	nt	nt
Cc1cc(C)c2c(CN3CCN(C)CC3)cc(=O)oc2c1	i	i	i	i	i	i	46	-42
CCC(C)c1ccc(C(CC)NC(=O)C2CCCO2)cc1 (centres undefined)	i	i	i	i	i	i	nt	nt
Cc1cc(O)c2c(CN3CCN(Cc4ccccc4)CC3)cc(=O)oc2c1	i	i	i	i	i	i	nt	nt
Cc1cnc(C(=O)OCC(=O)NC(C)c2ccccc2)cn1 (centres undefined)	i	i	i	nt	nt	nt	nt	nt
CCN1CCc2c(sc(NC(=O)c3ccc(S(=O)(=O)N4CCOCC4)cc3)c2C(N)=O)C1	i	i	i	7.8	i	i	38	-41
COc1ccccc1NOC(=O)CCOc1ccccc1	nt	i	i	nt	nt	nt	nt	nt
N=c1c2c(n(Cc3ccc(Cl)cc3)c3c1CCC3)CCC2	i	i	i	8.09	i	i	50.7	-42.5
O=[N+]([O-])c1ccc(-c2csc3[n+]2CCS3)cc1	i	i	i	8.89	i	i	74.3	-69.2
CC12CCC(=O)N1C(C(=O)NCc1ccccc1F)CS2 (centres undefined)	i	i	i	i	i	i	nt	nt
CCOC(=O)c1c[nH]c2c(C)cc(C)cc2c1=O	i	i	i	8.1	i	i	63	-37
Cc1cc(C(=O)CCC(=O)N2CCN(c3ccccc3)CC2)c(C)s1	i	i	i	i	i	i	nt	nt
Cc1ccc2ccc3cccnc3c2n1	i	i	i	6.9	i	i	55	-73
O=P(c1ccccc1)(c1ccccc1)C(c1ccccn1)P(=O)(c1ccccc1)c1ccccc1	i	nt	i	8.49	i	i	33.9	i
CCCCN(C(=O)C1CCCC1)C1CCS(=O)(=O)C1 (centres undefined)	nt	i	i	nt	nt	nt	nt	nt
Cn1c(Cc2ccccc2)[n+](C)c2ccccc21	i	i	i	i	i	i	49	-41
CCC1C(=O)N(c2nc(C)cc(C)n2)N=C1C (centres undefined)	i	i	i	i	i	i	nt	nt
O=C(c1cc(COc2ccc3ncccc3c2)on1)N1CCCCCC1	i	i	i	i	i	i	nt	nt
COc1ccc(N2CCN(C(CNC(=O)COc3ccccc3)c3ccco3)CC2)cc1 (centres undefined)	i	i	i	7.1	i	i	11	i
CCCCN(C(=O)CSc1ncn[nH]1)c1c(N)n(Cc2ccccc2)c(=O)[nH]c1=O	i	i	i	nt	nt	nt	nt	nt
COc1ccc2c(c1)[C@H]1[C@H](CO2)[C@H](c2ccccc2)[C@]2(C)C(=O)N[C@@H](C)C(=O)N12	i	nt	nt	nt	nt	nt	nt	nt
COc1ccc(-n2c(C)c(C)c3c(NCCN(C)C)ncnc32)cc1	i	i	i	7	i	i	45.2	-33.4
SMILES	IDE cell inh	IDE cell activ	ANO1 activ	CHT PAM	TMEM16A inh	CHT inh	CHT activ conf	HEK293 MP dye
O=C(Nc1ccccc1C(=O)NCCN1CCOCC1)c1cccc([N+](=O)[O-])c1	i	i	i	i	i	i	58	-57
Cc1ccccc1OCC(=O)Nc1ccc(N2CCN(C)CC2)c(Cl)c1	i	i	i	i	i	i	nt	nt
CCC(=O)Nc1c2c(nn1-c1ccc(F)cc1)CS(=O)(=O)C2	i	i	nt	i	i	i	nt	nt
CC1N(C(=O)N2CCOCC2)CCN1S(=O)(=O)c1ccc(Cl)cc1 (centres undefined)	i	i	i	i	i	i	nt	nt
Cc1ccccc1-n1c(=O)c2ccccc2n2nnnc12	i	i	i	i	i	i	nt	nt
CC1CCN(CCCNc2cc(NCCO)c([N+](=O)[O-])c3nonc23)CC1	i	i	i	i	i	i	31	-62
CC[n+]1ccc(C)c2cc(SC(F)(F)F)ccc21	i	i	i	6.9	i	i	33	-52
O=C(c1cc([N+](=O)[O-])ccc1N1CCOCC1)N1CCN(c2ccccc2)CC1	i	i	i	12	i	i	48	i
Cc1cccc(C)c1OCc1cc(C(=O)NCC2CCCCC2)no1	i	i	i	i	i	i	nt	nt
CSc1cccc(NC(=O)CN(C2CCCCC2)S(C)(=O)=O)c1	i	i	i	8.9	i	i	42	i
O=C(C[C@H]1C[C@H](C(=O)N2CCCCC2)[C@@]2(CCc3ccccc3)c3[nH]c4ccc(Cl)cc4c3CCN2C1=O)NCCC1=CCCCC1	nt	i	nt	nt	nt	nt	nt	nt
O=C(NCc1ccccc1)c1cccc(COc2ccc3c(c2)CCC3)c1	i	i	i	i	i	i	nt	nt
Cc1csc2c(C#N)c(=O)c3c(n12)CCC3	i	i	i	6.61	i	i	48.7	-41.5
Cc1cccc(NC(=O)C2C3CCCCC32)c1 (centres undefined)	nt	i	i	i	i	i	nt	nt
Cc1cc(/C=C2/C(=N)N3C(=NC2=O)SN=C3S(C)(=O)=O)c(C)n1-c1ccccc1F	i	i	i	7.61	i	i	i	i
O=C1CC2(CCN(C(=O)c3ccccc3Cl)CC2)Oc2ccccc21	i	i	i	i	i	i	i	i
COCC1CCN(C(=O)c2cc(COc3ccc(-n4cncn4)cc3)on2)CC1	i	i	i	i	i	i	nt	nt
COc1ccccc1COC(=O)c1ccc(S(=O)(=O)N2CCOCC2)cc1	i	i	i	nt	nt	nt	nt	nt
Cc1ccc2c(CN3CCN(CCO)CC3)cc(=O)oc2c1C	i	i	i	8.9	i	i	54	-59
COC(=O)c1cc(C(=O)OC)cc(N2C(=O)CC(NNC(=O)c3ccccc3Br)C2=O)c1 (centres undefined)	i	i	i	i	i	i	nt	nt
CCCCNC(=O)c1sc(=S)n2c1[nH]c(=O)c1ccc(C(=O)NCCc3ccc(OC)c(OC)c3)cc12	i	i	i	i	i	i	nt	nt
COc1cccc(C(C(=O)NCC2CCCO2)N(C(=O)Cn2nnc3ccccc32)c2ccc(NC(C)=O)cc2)c1OC (centres undefined)	i	i	i	i	i	i	nt	nt
CCOC(=O)CNc1c(-c2ccc(O)cc2)nc2ccccn12	i	i	nt	i	i	i	56	-44

Assay outcomes deposited in PubChem BioAssay by several laboratories.
